Marburg entry inh: blocks Marburg virus binding to or entry into cells; Marburg virus pseudotyped entry inhibition, cell reporter; Potency, µM (titrated, usually from 37.8 µM), hits mostly inhibitors; actives 1.8% (n = 300,000); AID 540276; calls by dose curve; tested in HEK293 cells
VACV Venus inh: vaccinia inhibition (Venus reporter); Vaccinia virus Venus reporter expression, fluorescence; Potency, µM (highest dose often 36.5 µM), usual class: inhibitors; actives 0.46% (n = 330,000); calls by dose curve; tested in A549 cells; note: nearly all actives have a fitted effect of over 30% in size
VACV mCherry inh: inhibitors of vaccinia virus infection (mCherry reporter signal). Vaccinia virus mCherry reporter infection, fluorescence. Potency, µM (doses to about 36.5 µM), most hits filed as inhibitors. actives 0.63% (n = 310,000); calls by dose curve; tested in A549 cells; note: nearly all actives have a fitted effect of over 35% in size
HCMV antiviral: human cytomegalovirus inhibition. activity change, negative = inhibition, % at 57.5 µM. HFF cells, HCMV-luciferase reporter, 72 h; active compounds read low. AID 1259415. actives 4.5% (n = 410,000); in the data active = activity change below about -60%; inconclusive = no clear call, values can overlap the other calls; inactive = above about -39%
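Two compound doses tested in HFFs infected with HCMV-luciferase, MOI 1 PFU/cell, 72 h at 37C. Lysate luminescence read with OneGlo; data normalized against buffer-only and 10uM Salinomycin inhibitor controls.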
LASV entry inh: blocks Lassa virus binding to or entry into cells; Lassa virus pseudotype entry inhibition, cell reporter; Potency, µM (series often up to 37.9 µM), hits mostly inhibitors; actives 1.2% (n = 300,000); AID 540256; calls by dose curve; tested in HEK293 cells; note: nearly all actives have a fitted effect of over 50% in size
HCV inh: HCV inhibition. Huh7.5.1 HCVcc-Cre infection, luciferase reporter, 44 h. AID 651820. Potency, µM (doses to about 41.8 µM), actives largely listed as inhibitors. actives 3.4% (n = 340,000); active = well fitted inhibition curve with a large enough effect; inconclusive = small, poorly fitted or top-dose-only effect, or another doubt; inactive = no such curve, though single readings can be large or run the other way
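A cell-based infection assay in which seeded cells (1,000 per well) receive test compound after 4 h, are inoculated with HCVcc-Cre at approximately 0.5 moi, and are incubated 44 h before luminescence detection.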
Numbers stand for hits; . = inactive; ? = inconclusive; / = not tested or not shown; [ ] = remark or other dose. An excerpt weighted towards active compounds, which were near 7.8% of everything screened.

SMILES | Marburg entry inh | VACV Venus inh | VACV mCherry inh | HCMV antiviral | LASV entry inh | HCV inh
Cn1c(=O)[nH]c2nnc(-c3ccc(Cl)c(Cl)c3)nc2c1=O | ? | . | . | . | 10µM | .
Cc1ccc(C(=O)CSc2nc(-c3ccccc3)nc3c2CCCC3)cc1 | ? | . | . | . | . | /
c1ccc(C2=NNC(=NCc3ccc4c(c3)OCO4)SC2)cc1 | . | . | . | . | . | .
Cc1ccc2cc3cc(C(=O)N(C)c4ccccc4C)oc3nc2c1 | ? | . | . | . | . | /
CCN(CC)CCC(C)OC(c1ccccc1)c1ccccc1 (centres undefined) | / | . | . | . | / | .
CCN(C1=NS(=O)(=O)c2ccccc21)N(CC)S(=O)(=O)c1ccc(C)cc1 | / | / | / | -68.7 | / | .
CC(=O)N1CCc2c(sc3c2c(=O)n(CCc2ccccc2)c(=O)n3Cc2ccccc2C)C1 | ? | . | . | . | / | /
c1ccc(C2[C@H]3CN(Cc4cccnc4)[C@H](c4ccccc4)C34CC2(c2cccnc2)C4)cc1 (some centres undefined) | / | ? | . | -65 | / | .[8.37 µM]
NC(Cc1ccc(O)cc1)C(=O)NN=Cc1ccc(N(CCCl)CCCl)cc1 (centres undefined) | 1.3µM | . | . | . | 4µM | ?
CN1CCN(c2ccc(NC(=S)NC(=O)c3cccc4c(Br)cccc34)cc2)CC1 | ? | . | . | . | . | ?
COc1cc(C(=O)NCC(c2cccs2)N(C)C)cc(Cl)c1OC(C)C (centres undefined) | . | . | . | -61 | ? | ?
COc1cnc(-c2ccccn2)nc1NC(C)C | 11µM | ? | 4.5µM | -101 | ? | ?
C=CCOC(=O)N[C@H](c1cccc(C(F)(F)F)c1)C(C(C)=O)C(C)=O | . | / | / | / | / | /
CC1=C(C)CS(=O)N(S(=O)(=O)c2ccccc2)C1 (centres undefined) | 13µM | / | / | . | . | .
Nc1cccnc1S(=O)(=O)c1ccccc1 | . | . | . | . | ? | .
CC(=O)c1ccc(OCC(O)CN(C)CCOc2ccc(Br)cc2)cc1 (centres undefined) | 8.9µM | . | . | . | ? | .
CSc1ccccc1NC(=O)c1cc(-c2cccnc2)nc2ccc(Br)cc12 | ? | . | . | -73 | ? | 11µM
CCCCCCCCCc1ccc(OCCOCCO)cc1 | / | ? | . | / | / | /
O=C1CN(C(=O)N[C@@H](Cc2ccccc2)C(=O)N[C@H](Cc2ccccc2)C(=O)O)c2ccccc2N1 | / | . | . | . | / | 0.56µM
CCc1cccc(-n2c(=O)c3cccnc3n2CC(=O)Nc2ccc(OC)c(Cl)c2)c1 | / | .[7.34 µM] | .[7.34 µM] | . | . | /
COc1ccccc1N(C)S(=O)(=O)c1ccc(C(=O)N(C)Cc2ccc(Cl)s2)cc1 | ? | . | ? | . | 11µM | ?
COc1cccc(CN2CCC3(CC2)c2ccccc2[C@@H](NC(=O)c2ccccc2)[C@@H]3O)c1O | / | . | . | / | / | /
CCC12CN3CC(CC)(CN(C1)C3c1c[nH]c3ccccc13)C2=O (centres undefined) | / | . | . | . | ? | /
CC(Oc1ccc(Cl)cc1Cl)C(=O)Nc1ccc(N2CCN(C)CC2)cc1 (centres undefined) | 12µM | . | . | . | ? | ?
COCC1CCCN(Cc2ccc3c(c2)CN(C(=O)c2sc(C)nc2C)CCO3)C1 (centres undefined) | / | . | . | / | / | /
SMILES | Marburg entry inh | VACV Venus inh | VACV mCherry inh | HCMV antiviral | LASV entry inh | HCV inh
Cc1ccccc1NC(=O)CSCn1nnc2c(=O)[nH]c(Cc3ccc(F)cc3)nc21 | . | . | . | . | . | /
Cc1ccc(NC(=O)c2cc(CC(C)C)nc3ccccc23)cc1 | ? | . | . | -69.8 | . | ?
O=C(COc1ccc(Br)cc1CNC1CCCC1)Nc1ccccc1 | 1.8µM | . | . | . | . | ?
CCC(=O)N1c2ccccc2CC1C(=O)NCCc1ccccc1Cl (centres undefined) | / | . | . | . | . | /
O=Nc1c(O)[nH]c2ccc(Cl)c(Cl)c12 | ? | ? | 14µM | . | . | .
CC(C)CC1NC(=O)N(CC(=O)N2CCN(S(=O)(=O)c3ccc4ccccc4c3)CC2)C1=O (centres undefined) | . | ? | / | . | . | .
O=S(=O)(Nc1ccc(C(O)(C(F)(F)F)C(F)(F)F)cc1)c1cccc2cccnc12 | / | . | . | . | / | /
Cc1ccc(Sc2c(CO)c(-c3ccccc3)nn2C)cc1 | ? | ? | ? | -83 | ? | ?
COc1cccc(-c2nc3c(Nc4cccc(F)c4)nccc3[nH]2)c1F | / | / | / | . | / | /
Cc1nn(Cc2c(F)c(F)c(F)c(F)c2F)c(C)c1NC(=O)c1ccc(COc2ccc(Cl)cc2Cl)o1 | ? | ? | ? | -81.3 | ? | 7.08µM
CCC(Oc1ccccc1)C(=O)Nc1ccccc1C(=O)N1CCCCC1 (centres undefined) | 11.2µM | . | . | . | ? | /
CC(=O)Nc1cccc(-c2ccnc3c2CC(C)(C(=O)Nc2ccccc2)O3)c1 (centres undefined) | / | . | ? | ? | / | /
CCCn1c(C)cc(=O)c2cc(NC(=O)c3cnccn3)ccc21 | . | . | . | . | . | 2.2µM
CCN(CC)CC(O)CN1c2ccccc2Sc2ccccc21 (centres undefined) | 3.2µM | . | ? | / | ? | 22µM
COc1ccc(/C=N/NC(=O)c2[nH]c(C)c(C(=O)N/N=C/c3ccc(OC)cc3)c2C)cc1 | ? | . | . | . | ? | ?
CCCCCCC[n+]1ccc(/C=C/c2c[nH]c3ccccc23)cc1 | / | . | . | / | / | /
N[C@@H](Cc1ccc(N(CCCl)CCCl)cc1)C(=O)O | 5.8µM | . | . | . | / | ?
C#Cc1cccc(C(=O)NCc2nc(-c3cccc(NC(=O)c4ccccn4)c3)oc2C)c1 | / | . | . | / | / | /
CCOc1ccccc1N(CC(=O)Nc1cccc(OC)c1)S(=O)(=O)c1ccccc1 | ? | . | . | -106.9 | ? | .
CCCC(=Nc1ccccc1OC)C1=C(O)CC(c2ccccc2)CC1=O (centres undefined) | ? | . | . | . | . | .
O=[N+]([O-])c1cc(Cl)cc2c1nc(NCCO)c1ccccc12 | ? | ? | 0.89µM | -95 | . | 2µM
O=[N+]([O-])c1ccc(Sc2nnnn2-c2ccccc2)nc1 | 13µM | . | . | -88 | ? | ?
Cc1ccc2c(c1)-c1c(c(C(=O)N3CCN(c4cc(C)ccc4C)CC3)nn1C)CS2 | / | .[7.34 µM] | .[7.34 µM] | ? | . | /
Cc1ccc(C)c(NC(=O)c2ccc3c(c2)N(Cc2ccc(F)cc2)C(=O)CS3=O)c1 (centres undefined) | 2.6µM | . | . | ? | ? | ?
O=C(Cc1ccc(F)cc1)NCCc1csc2nc(-c3ccccc3F)nn12 | / | . | . | . | . | /
CCOC(=O)Cn1nnnc1C(CC)N(Cc1cccs1)Cc1cc2cc(C)ccc2[nH]c1=O (centres undefined) | 16µM | . | / | . | ? | .
COc1ccc(OC)c(NC(=O)Cn2cnc3ccc(S(=O)(=O)N4CCC(C)CC4)cc3c2=O)c1 | ? | . | . | . | . | /
CCNS(=O)(=O)c1c(C)cc(N2CCCC2=O)cc1C | . | . | . | . | . | ?
COc1ccc(NC(=O)Cn2cc(C(=O)c3ccco3)c3ccccc32)cc1 | . | . | . | . | . | 3.5µM

Compound activity deposited in PubChem by National Center for Advancing Translational Sciences (NCATS).
